Test results from PubChem BioAssay (NCI).
This is part of a sample that, as a whole, favours compounds with a hit. Of some 83,000 tested, about 20% had one in any assay.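 Values shown are percent growth following 48 h exposure of cells in 96-well plates to a single concentration of compound; below 10 was considered active.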 A number with no mark means an inactive call. Active and inactive are the calls of the source.

What follows are compounds tested on MALME-3M melanoma (assay: NCI-60 one-dose screen, 48 h (100 = growth as untreated, 0 = no growth, -100 = all killed)). Details: 10 µM.
`O=C1/C(=C\c2cn(C(=O)c3ccc(Cl)cc3)c3ccccc23)c2ccccc2N1C(=O)c1ccc(Cl)cc1` showed a growth of 126%.
For `Cc1ccc(Nc2cc(C)nc(NCCCNc3ccnc4cc(Cl)ccc34)n2)cc1`, the growth was -80.5% (active).
`COc1ccc(-c2nnc(-c3c(-c4ccccc4)nc4ncccn34)o2)cc1OC` gave a growth of 121%.
Compound `Oc1[nH]c2cc(Cl)ccc2c1/C=c1/ccc2c(c1)N=C(c1cc(F)cc(F)c1)N=2` has a growth of 51.4%.
For `Cc1cc(N(CCCNc2ccnc3cc(Cl)ccc23)Cc2ccc3c(c2)OCO3)nc(N2CCOCC2)n1`, the growth was -71.4% (active).
For `COc1cc(/C=N/NC(=O)c2ccccc2Nc2ccnc(C(F)(F)F)c2)ccc1O`, the growth was 121%.
`Cc1cc(N(CCCNc2ccnc3cc(Cl)ccc23)Cc2ccc3c(c2)OCO3)nc(N2CCCCC2)n1` was tested, and the growth was -81.6% (active).
With `Clc1ccc2c(NCCCNc3nccc(Nc4ccc(Br)cc4)n3)ccnc2c1` the growth was -83.8% (active).
`Cc1cc(N(CCCNc2ccnc3cc(Cl)ccc23)Cc2cccs2)nc(Cl)n1` was tested, and the growth was 37.9%.
In the case of `Clc1ccc(Nc2ccnc(NCCCNc3ccnc4cc(Cl)ccc34)n2)cc1`, the growth is reported as -81% (active).
For `Cc1cc(Cl)nc(N(CCCNc2ccnc3cc(Cl)ccc23)Cc2cccs2)n1`, the growth was -30% (active).
With `CCCCN(CCCC)c1cc(C(=O)CCCCCN)c2ccccc2n1` the growth was -74.4% (active).
`COc1ccc(-c2nc3sccn3c2-c2nc3c([nH]2)C(=O)c2ccccc2C3=O)cc1` gave a growth of 151%.
For `CN(C)CCNC(=O)c1cccn2c(=O)c3cc4ccccc4cc3nc12`, the growth was -45.2% (active).
`CC(C)=CCc1cc(O)cc2c1OC(C=C(C)C)C1=C2C(=O)C2=C(NCCS2(=O)=O)C1=O` (centres undefined) was tested, and the growth was -92.9% (active).
For `Clc1ccc(Nc2ccnc(NCCNc3ccnc4cc(Cl)ccc34)n2)cc1`, the growth was -83.6% (active).
`COc1cc(-c2nc(-c3nnc(-c4ccc(F)c(Cl)c4)o3)c3ccccn23)cc(OC)c1OC` gave a growth of 13.4%.
`COc1ccc(-c2nc3ccccn3c2-c2nnc(-c3cc(OC)c(OC)c(OC)c3)o2)cc1` gave a growth of 51.5%.
`CN1CCC(CNc2cc(C3(C(=O)Nc4cc(C(=O)Nc5ccc(Cl)c(C(F)(F)F)c5)ccc4F)CC3)ncn2)CC1` was tested, and the growth was -67.7% (active).
For `CN1CCC2(CC1)NC(=O)c1c(c3ccc(Cl)c(Cl)c3n1C)C2C#N` (centres undefined), the growth was 98.3%.
`COc1ccc(-c2nc3ncccn3c2-c2nnc(-c3ccsc3C)o2)cc1` was tested, and the growth was 80.8%.
`COc1ccc2c(c1)/C(=C\c1c[nH]c3ccc(OC)cc13)C(=O)N2` gave a growth of 91.8%.
Work on `O=C(Nc1cccc(Br)c1)c1cc(=O)[nH]c2ccccc12` yielded a growth of 101%.
Compound `NC(=O)CC1(c2ccccc2)CCCCC1` has a growth of 93.8%.
Compound `COC(=O)C(=C\c1ccc2c(c1)OCO2)/C(=C/c1ccc2c(c1)OCO2)C(=O)OC` has a growth of 101%.
Work on `Fc1ccc(-c2nnc(-c3c(-c4ccc(F)cc4)nc4ccccn34)o2)cc1` yielded a growth of 120%.
For `COc1ccc(Nc2cc(C)nc(NCCCNc3ccnc4cc(Cl)ccc34)n2)cc1`, the growth was -86.2% (active).
For `COc1cc(-c2nnc(-c3c(-c4ccc(F)cc4)nc4ccccn34)o2)cc(OC)c1OC`, the growth was 105%.
Work on `CCN(CC)CCNc1ccc(CO)c2oc3cc(Cl)ccc3c(=O)c12` yielded a growth of 112%.
For `CC(C)=CCc1cc(O)cc2c1OC(C=C(C)C)C1=C2C(=O)C2=C(C1=O)S(=O)(=O)CCN2` (centres undefined), the growth was -64.7% (active).
`Cc1cc(Nc2ccc(Cl)cc2)nc(NCCCNc2ccnc3cc(Cl)ccc23)n1` was tested, and the growth was -82.2% (active).
`CC12O[C@H](C[C@@H](OC(=O)c3ccccc3)[C@H]1O)n1c3ccccc3c3c4c(c5c6ccccc6n2c5c31)C(=O)NC4=O` was tested, and the growth was 46.4%.
Work on `Cc1ccc(C(=O)Nc2cccc(F)c2)cc1NC(=O)C1(c2ncnc3[nH]ccc23)CC1` yielded a growth of 35%.
`COc1cc(-c2nc(-c3nnc(-c4ccccc4Cl)o3)c3ccccn23)cc(OC)c1OC` gave a growth of 119%.
For `COc1ccc(Nc2ccnc(NCCNc3ccnc4cc(Cl)ccc34)n2)cc1`, the growth was -1.18% (active).
`COc1cc(Nc2ccnc(NCCNc3ccnc4cc(Cl)ccc34)n2)cc(OC)c1` was tested, and the growth was -68.3% (active).
With `O=C(Nc1nc2ccc(F)cc2s1)c1cc(-c2ccc(F)cc2)n2nc(-c3ccccc3)cc2n1` the growth was -1.39% (active).
Work on `CC12O[C@H](C[C@@H](O)[C@H]1O)n1c3ccccc3c3c4c(c5c6ccccc6n2c5c31)C(=O)N(CCCN)C4=O` yielded a growth of 33.4%.
For `COc1ccc(-c2nc3ncccn3c2-c2nnc(-c3ccc(F)cc3)o2)cc1`, the growth was 122%.
